# Only a selection was taken, and the strongest signals are over-represented in it overall.
# Key:
# Assay in all cases: glycan array binding signal (z-score within array); higher = stronger binding
# Conditions in all cases: glycan notation: IUPAC condensed, linker removed
# [1] = target: Fuc(a1-2)Gal(b1-3)GlcNAc(b1-2)Man(a1-3)[Fuc(a1-2)Gal(b1-3)GlcNAc(b1-2)Man(a1-6)]Man(b1-4)GlcNAc(b1-4)[Fuc(a1-6)]GlcNAc
# Outline: (§1)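 The binding signal is a Z-score computed within each array and averaged over linkers. Arrays of the same protein sequence at different concentrations or buffers were also averaged together. Data originate from 3228 arrays in the Consortium for Functional Glycomics database, kept only where the protein sequence was available.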
# [2] = target: Fuc(a1-2)Gal(b1-3)[Fuc(a1-4)]GlcNAc
# Outline: as §1
# [3] = target: Fuc(a1-2)Gal(b1-3)[Fuc(a1-4)]GlcNAc(b1-2)Man(a1-3)[Fuc(a1-2)Gal(b1-3)[Fuc(a1-4)]GlcNAc(b1-2)Man(a1-6)]Man(b1-4)GlcNAc(b1-4)GlcNAc
# Outline: as §1
# [4] = target: Fuc(a1-2)Gal(b1-3)[Fuc(a1-4)]GlcNAc(b1-2)Man(a1-6)[Fuc(a1-2)Gal(b1-3)[Fuc(a1-4)]GlcNAc(b1-2)Man(a1-3)]Man(b1-4)GlcNAc(b1-4)[Fuc(a1-6)]GlcNAc
# Outline: as §1
# [5] = target: Fuc(a1-2)Gal(b1-4)[Fuc(a1-3)]GlcNAc(b1-2)Man(a1-6)[Fuc(a1-2)Gal(b1-4)[Fuc(a1-3)]GlcNAc(b1-2)Man(a1-3)]Man(b1-4)GlcNAc(b1-4)[Fuc(a1-6)]GlcNAc
# Outline: as §1
# [6] = target: Fuc(a1-2)Gal(b1-4)[Fuc(a1-3)]GlcNAc(b1-3)Gal(b1-4)[Fuc(a1-3)]GlcNAc(b1-3)Gal(b1-4)[Fuc(a1-3)]GlcNAc
# Outline: as §1
# [7] = target: Fuc(a1-2)Gal(b1-4)[Fuc(a1-3)]GlcNAc(b1-3)GalNAc
# Outline: as §1
# Fuc(a1-2)[Gal(a1-3)]Gal = target: Fuc(a1-2)[Gal(a1-3)]Gal
# Outline: as §1
# [8] = target: Fuc(a1-2)[Gal(a1-3)]Gal(b1-4)GlcNAc(b1-2)Man(a1-3)[Fuc(a1-2)[Gal(a1-3)]Gal(b1-4)GlcNAc(b1-2)Man(a1-6)]Man(b1-4)GlcNAc(b1-4)GlcNAc
# Outline: as §1
# [9] = target: Fuc(a1-2)[GalNAc(a1-4)]Gal(b1-4)GlcNAc
# Outline: as §1
# [10] = target: Fuc(a1-3)[Gal(b1-4)]GlcNAc(b1-2)Man(a1-3)[Fuc(a1-3)[Gal(b1-4)]GlcNAc(b1-2)Man(a1-6)]Man(b1-4)GlcNAc(b1-4)[Fuc(a1-6)]GlcNAc
# Outline: as §1
# [11] = target: Fuc(a1-3)[Gal(b1-4)]GlcNAc(b1-3)GalNAc
# Outline: as §1
# [12] = target: Fuc(a1-3)[Gal3S(b1-4)]GlcNAc
# Outline: as §1
# [13] = target: Gal(a1-3)Gal(b1-4)[Fuc(a1-3)]GlcNAc(b1-2)Man(a1-3)[Gal(a1-3)Gal(b1-4)[Fuc(a1-3)]GlcNAc(b1-2)Man(a1-6)]Man(b1-4)GlcNAc(b1-4)GlcNAc
# Outline: as §1
# Gal(b1-2)Gal = target: Gal(b1-2)Gal
# Outline: as §1
# [14] = target: Gal(b1-3)GalNAc(b1-3)Gal(a1-4)Gal(b1-4)Glc
# Outline: as §1
# [15] = target: Gal(b1-3)[Fuc(a1-4)]GlcNAc(b1-3)Gal(b1-3)[Fuc(a1-4)]GlcNAc
# Outline: as §1
# [16] = target: Gal(b1-4)GlcNAc(b1-2)Man(a1-3)[Gal(b1-4)GlcNAc(b1-2)Man(a1-6)]Man(b1-4)GlcNAc(b1-4)GlcNAc
# Outline: as §1
# [17] = target: Gal(b1-4)GlcNAc(b1-2)Man(a1-3)[GlcNAc(b1-2)Man(a1-6)]Man(b1-4)GlcNAc(b1-4)GlcNAc
# Outline: as §1
# [18] = target: Gal(b1-4)GlcNAc(b1-2)Man(a1-3)[Man(a1-6)]Man(b1-4)GlcNAc(b1-4)GlcNAc
# Outline: as §1
# Gal3S6S(b1-4)GlcNAc = target: Gal3S6S(b1-4)GlcNAc
# Outline: as §1
# Gal6P(b1-4)GlcNAc = target: Gal6P(b1-4)GlcNAc
# Outline: as §1
# GalNAc(a1-3)Gal = target: GalNAc(a1-3)Gal
# Outline: as §1
# GalNAc(b1-3)Gal = target: GalNAc(b1-3)Gal
# Outline: as §1
# GalNAc(b1-4)Gal(b1-4)Glc = target: GalNAc(b1-4)Gal(b1-4)Glc
# Outline: as §1
# [19] = target: Glc(a1-4)Glc(a1-4)Glc(a1-4)Glc
# Outline: as §1
# [20] = target: GlcNAc(a1-4)Gal(b1-4)GalNAc
# Outline: as §1
# GlcNAc(b1-3)Gal = target: GlcNAc(b1-3)Gal
# Outline: as §1
# [21] = target: GlcNAc(b1-3)[GlcNAc(b1-4)][GlcNAc(b1-6)]GlcNAc
# Outline: as §1
# Kdn(a2-6)Gal(b1-4)GlcNAc = target: Kdn(a2-6)Gal(b1-4)GlcNAc
# Outline: as §1
binder,measurement,setting,value
"Strep tagII-anxA1 (Homo sapiens), P04083 (protein) MAMVSEFLKQAWFIENEEQEYVQTVKSSKGGPGSAVSPYPTFNPSSDVAALHKAIMVKGVDEATIIDILTKRNNAQRQQIKAAYLQETGKPLDETLKKALTGHLEEVVLALLKTPAQFDADELRAAMKGLGTDEDTLIEILASRTNKEIRDINRVYREELKRDLAKDITSDTSGDFRNALLSLAKGDRSEDFGVNEDLADSDARALYEAGERRKGTDVNVFNTILTTRSYPQLRRVFQKYTKYSKHDMNKVLDLELKGDIEKCLTAIVKCATSKPAFFAEKLHQAMKGVGTRHKALIRIMVSRSEIDMNDIKAFYQKMYGISLCQAILDETKGDYEKILVALCGGN",glycan array binding signal (z-score),[1],0.314
same,glycan array binding signal (z-score),[2],5.05
same,glycan array binding signal (z-score),[3],10.7
same,glycan array binding signal (z-score),[4],3.12
same,glycan array binding signal (z-score),[5],3.12
same,glycan array binding signal (z-score),[6],0.054
same,glycan array binding signal (z-score),[7],-0.317
same,glycan array binding signal (z-score),Fuc(a1-2)[Gal(a1-3)]Gal,-0.612
same,glycan array binding signal (z-score),[8],1.69
same,glycan array binding signal (z-score),[9],-0.304
same,glycan array binding signal (z-score),[10],2.81
same,glycan array binding signal (z-score),[11],-0.209
same,glycan array binding signal (z-score),[12],0.479
same,glycan array binding signal (z-score),[13],3.62
same,glycan array binding signal (z-score),Gal(b1-2)Gal,-0.402
same,glycan array binding signal (z-score),[14],-0.44
same,glycan array binding signal (z-score),[15],-0.366
same,glycan array binding signal (z-score),[16],-0.682
same,glycan array binding signal (z-score),[17],-0.567
same,glycan array binding signal (z-score),[18],1.08
same,glycan array binding signal (z-score),Gal3S6S(b1-4)GlcNAc,0.386
same,glycan array binding signal (z-score),Gal6P(b1-4)GlcNAc,-0.017
same,glycan array binding signal (z-score),GalNAc(a1-3)Gal,0.67
same,glycan array binding signal (z-score),GalNAc(b1-3)Gal,-0.664
same,glycan array binding signal (z-score),GalNAc(b1-4)Gal(b1-4)Glc,1.79
same,glycan array binding signal (z-score),[19],3.56
same,glycan array binding signal (z-score),[20],2.68
same,glycan array binding signal (z-score),GlcNAc(b1-3)Gal,-0.607
same,glycan array binding signal (z-score),[21],2.8
same,glycan array binding signal (z-score),Kdn(a2-6)Gal(b1-4)GlcNAc,-0.606
